mHTT CaM bind – mHTT-calmodulin interaction abrogation; AlphaScreen His-mHTT/GST-CaM binding, luminescence; actives 3.6% (n = 190,000); inhibition, % at 15 µM; P42858; AID 1671202
Pf apPOL inh – Pf-apPOL DNA polymerase inhibition. AID 1794808. inhibition, % at 10 µM. Recombinant Pf-apPOL, molecular beacon fluorescence, 1.5 h. actives 0.25% (n = 210,000)
Of the large screens only hits and unclear results are named; the others gave an inactive call. Only some compounds are listed: those with a hit (about 3.6% of all), similar ones and a draw of the others. Cut-off read from the data, not from the text of the source: active = inhibition above about 50%; inactive = the rest.

OCCN1CCN(C2CCN(Cc3ccccc3F)CC2)CC1	none
Cc1cccc(NC(=O)C2CC(=O)N(CCc3c[nH]c4ccc(Cl)cc34)C2)c1 (stereo not drawn)	mHTT CaM bind 82
O=C(CN1CCCCC1c1nc(-c2cccs2)no1)NCc1ccc(F)cc1 (stereo not drawn)	none
O=C(NCc1ccccc1F)C1Oc2ccccc2NC1=O (stereo not drawn)	none
Cn1ccnc1Sc1cc(N2CCCCC2)ccc1[N+](=O)[O-]	none
COC(=O)c1ccc(NC(=O)C2CC(=O)N(CCc3c[nH]c4ccc(F)cc34)C2)cc1 (stereo not drawn)	mHTT CaM bind 59
O=c1[nH]c(Nc2ccc(F)c(Cl)c2)nnc1Cc1ccc(F)cc1	none
Nc1ccc(O)c(-c2nc3ccccc3s2)c1	none
Cc1cccc(NC(=O)C2CC(=O)N(CCc3c[nH]c4ccc(Cl)cc34)C2)c1C (stereo not drawn)	mHTT CaM bind 71
O=S(=O)(c1cccn2cnnc12)N(Cc1cccc(F)c1)c1ccc(F)cc1	mHTT CaM bind 50.7
CC1=NN(C(=O)CCCc2ccccc2)C(O)(c2ccc(Br)cc2)C1 (stereo not drawn)	mHTT CaM bind 58.0
Cc1cccc(N=Cc2cc(I)cc(I)c2O)c1	none
CC(=O)Nc1ccc(NC2=C(N3CCCCC3)C(=O)c3ccccc3C2=O)cc1	none
CC(C)(C)n1nc2c(c1NC(=O)c1ccc([N+](=O)[O-])cc1)CSC2	mHTT CaM bind 66
Cc1ccnc(Nc2nc(-c3c(C)nc4ccccn34)cs2)c1	mHTT CaM bind 62
Cn1c(=O)cc2c3c(c(Br)ccc31)C(=O)c1ccccc1-2	none
O=C(COc1ccccc1)N1CCC(CCOc2cccnc2)CC1	none
CCN(CC)C(=O)Cn1c(=O)n(CCCC(=O)NCc2ccco2)c(=O)c2sccc21	none
Cc1nc(C)c(Cc2ccccc2F)c(N2CCN(C(=O)C(C)(C)C)CC2)n1	none
O=C(O)c1ccccc1C(=O)c1ccc(N2CCCCC2)c([N+](=O)[O-])c1	none
COc1ccc(C2CC(=O)Oc3c(C(CCN4CCCCC4)c4ccc(N(C)C)cc4)c(OC)cc(OC)c32)cc1 (stereo not drawn)	mHTT CaM bind 101
COc1ccccc1-c1nnc(NC(=O)C2CC(=O)N(c3ccc(F)cc3)C2)o1 (stereo not drawn)	none
Cc1cc(OCCNCCO)cc(C)c1Cl	none
O=[N+]([O-])c1ccccc1S(=O)(=O)Nc1ccc(OCc2ccccc2)cc1	none
CC(C)CN1CCn2cc(C(=O)N3CCN(c4ccccc4Cl)CC3)nc2C1	none
O=C(CSc1cn(Cc2cccc(F)c2)c2ccccc12)N1CCCCC1	none
Cc1cc(-c2ccccc2)nc2cc(C(=O)N3CCOCC3)nn12	none
COc1ccc([C@H]2[C@@H]3C=CCC[C@@]3(C)C(=O)N2Cc2ccccc2)cc1Cl	mHTT CaM bind 51.8
C#CCOc1c(Br)cc(/C=C2\NC(=O)NC2=O)cc1OCC	none
Cc1ccc(N2C(=O)C3C4C=CC(C5CC45)C3C2=O)cc1Cl (stereo not drawn)	none
O=C1CC2(CCN(C(=O)C3c4ccccc4Oc4ccccc43)CC2)Oc2ccccc21	none
Cc1cc(C)nc(N2CCN(CC(=O)Nc3ccccc3F)CC2)n1	none
CN(C)S(=O)(=O)c1ccc(C(=O)N2CCC(c3nnc(C(F)(F)F)o3)CC2)cc1	none
Cc1ccc(NC(=O)C2CC(=O)N(CCc3c[nH]c4ccc(Cl)cc34)C2)cc1 (stereo not drawn)	mHTT CaM bind 61.9
Cc1ccc(C(=O)CN2C(=C(O)c3ccccc3)C(=O)c3ccccc3S2(=O)=O)c(C)c1	mHTT CaM bind 59.4
O=c1[nH]c2ccc(Cl)cc2c(-c2ccccc2)c1[N+](=O)[O-]	none
Cc1ccc(C(=O)NN(C)C)o1	none (no result: Pf apPOL inh)
C[C@@H]1CC=C[C@H]2[C@H]1C(=O)N(Cc1ccccc1)[C@H]2c1ccoc1	none
O=C(c1ccccc1Cl)c1coc2ccc(Cl)cc2c1=O	mHTT CaM bind 98
S=c1[nH]nc(-c2ccco2)n1/N=C/C=C/c1ccco1	none (no result: Pf apPOL inh)
C[C@@H]1CCC(=O)N(CC[C@H](Sc2ccccc2)c2ccccc2)CC1	none
CC(=O)N1CCCc2cc(S(=O)(=O)N3CCN(c4ccc5nncn5n4)CC3)ccc21	none
COc1cc(C(=O)NCCC2CCN(C(=O)NC3CCCCC3)CC2)cc(OC)c1OC	none
O=C1CN(S(=O)(=O)c2ccc3[nH]c4c(c3c2)CCCC4)c2ccccc2N1	mHTT CaM bind 74
CC(C)N1C(=O)C(C)(C(=O)NCc2ccccc2)Oc2cccnc21 (stereo not drawn)	none
Cc1cccc(C(=O)Nc2ccc3c(c2)OCO3)c1	none
O=C1c2ccccc2C(=O)c2c1ccc(C(=O)N1CCN(c3ccccn3)CC1)c2NCCO	mHTT CaM bind 78
Fc1ccc(Nc2nc(-c3ccc(Cl)cc3)cs2)cc1	mHTT CaM bind 71
FC(F)(F)c1cc(-c2ccco2)nc(N2CCCC2)n1	none
Cn1ncc(N2CCCC(C(=O)NCCCN3CCCCC3)C2)cc1=O (stereo not drawn)	none

Screening data: PubChem BioAssay, University of Kansas High Throughput Screening Laboratory
